Experiment [1] concerns the target T1, Ephrin type-A receptor 3 (Homo sapiens) (UniProt P29320).
T1 sequence (whole entry): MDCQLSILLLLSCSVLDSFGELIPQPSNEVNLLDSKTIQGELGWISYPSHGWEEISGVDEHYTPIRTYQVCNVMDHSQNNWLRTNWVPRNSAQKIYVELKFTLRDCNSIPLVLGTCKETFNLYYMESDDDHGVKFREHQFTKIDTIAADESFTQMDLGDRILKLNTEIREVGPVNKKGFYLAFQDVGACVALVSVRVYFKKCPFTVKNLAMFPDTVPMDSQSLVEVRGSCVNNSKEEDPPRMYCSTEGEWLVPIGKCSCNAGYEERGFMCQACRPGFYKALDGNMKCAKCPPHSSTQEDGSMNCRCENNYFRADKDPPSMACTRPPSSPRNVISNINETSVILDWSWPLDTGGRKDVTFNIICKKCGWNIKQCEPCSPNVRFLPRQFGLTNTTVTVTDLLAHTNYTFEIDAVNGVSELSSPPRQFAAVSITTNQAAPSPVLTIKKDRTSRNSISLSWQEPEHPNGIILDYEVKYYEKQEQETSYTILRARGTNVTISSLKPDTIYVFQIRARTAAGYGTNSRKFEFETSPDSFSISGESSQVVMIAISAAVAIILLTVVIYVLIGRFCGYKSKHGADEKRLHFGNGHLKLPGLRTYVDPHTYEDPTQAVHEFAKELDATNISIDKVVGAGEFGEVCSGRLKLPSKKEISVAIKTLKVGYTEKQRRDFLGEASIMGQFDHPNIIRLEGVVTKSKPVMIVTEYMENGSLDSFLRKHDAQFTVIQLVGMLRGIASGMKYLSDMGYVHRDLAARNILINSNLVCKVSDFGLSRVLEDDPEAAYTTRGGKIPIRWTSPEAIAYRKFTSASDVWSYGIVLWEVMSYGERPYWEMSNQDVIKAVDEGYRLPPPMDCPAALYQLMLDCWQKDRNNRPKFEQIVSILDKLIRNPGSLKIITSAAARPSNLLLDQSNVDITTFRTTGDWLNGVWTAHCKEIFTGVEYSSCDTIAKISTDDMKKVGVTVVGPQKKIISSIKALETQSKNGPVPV
Particulars: at 10 µM.

Experiment [2] has as its target Ephrin type-A receptor 4 (Homo sapiens) (UniProt P54764). Particulars: at 1 µM.
For experiment [3] the target is unchanged. Particulars: at 10 µM.
Experiment [4] concerns the target Ephrin type-A receptor 5 (Homo sapiens) (UniProt P54756). Particulars: at 1 µM.
For experiment [5] the target is unchanged. Particulars: at 10 µM.
Experiment [6] deals with Ephrin type-A receptor 7 (Homo sapiens) (UniProt Q15375). Particulars: at 1 µM.
Sequence of Ephrin type-A receptor 7 (Homo sapiens) (Q15375 28-998 limits assumed): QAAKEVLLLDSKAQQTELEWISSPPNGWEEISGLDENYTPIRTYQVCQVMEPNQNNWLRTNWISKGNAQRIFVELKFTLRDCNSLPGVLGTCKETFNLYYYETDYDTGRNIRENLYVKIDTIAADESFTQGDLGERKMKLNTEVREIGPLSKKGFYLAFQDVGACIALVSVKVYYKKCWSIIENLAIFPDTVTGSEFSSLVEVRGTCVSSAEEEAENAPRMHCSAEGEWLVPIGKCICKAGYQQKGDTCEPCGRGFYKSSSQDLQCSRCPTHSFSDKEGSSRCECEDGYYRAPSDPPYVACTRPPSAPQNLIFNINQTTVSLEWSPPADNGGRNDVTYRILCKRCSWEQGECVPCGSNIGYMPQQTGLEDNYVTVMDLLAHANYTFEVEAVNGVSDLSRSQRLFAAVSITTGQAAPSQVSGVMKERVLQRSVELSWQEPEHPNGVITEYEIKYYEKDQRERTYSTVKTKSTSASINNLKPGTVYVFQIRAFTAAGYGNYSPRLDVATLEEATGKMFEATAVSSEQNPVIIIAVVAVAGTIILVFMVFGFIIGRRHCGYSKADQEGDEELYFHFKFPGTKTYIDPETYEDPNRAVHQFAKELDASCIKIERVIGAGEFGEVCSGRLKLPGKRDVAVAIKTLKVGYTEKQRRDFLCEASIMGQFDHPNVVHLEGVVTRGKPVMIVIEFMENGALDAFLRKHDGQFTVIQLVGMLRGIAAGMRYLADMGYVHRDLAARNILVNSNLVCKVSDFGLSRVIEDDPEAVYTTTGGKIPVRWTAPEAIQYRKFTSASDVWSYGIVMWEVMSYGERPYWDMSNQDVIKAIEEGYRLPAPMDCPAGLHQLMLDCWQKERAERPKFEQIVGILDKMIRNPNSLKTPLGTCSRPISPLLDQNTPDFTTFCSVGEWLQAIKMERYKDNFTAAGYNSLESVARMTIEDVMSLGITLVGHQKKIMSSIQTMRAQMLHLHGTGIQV
For experiment [7] the target is unchanged. Particulars: at 10 µM.
Experiment [8] has as its target T2, Ephrin type-A receptor 8 (Homo sapiens) (UniProt P29322).
T2 sequence (whole entry): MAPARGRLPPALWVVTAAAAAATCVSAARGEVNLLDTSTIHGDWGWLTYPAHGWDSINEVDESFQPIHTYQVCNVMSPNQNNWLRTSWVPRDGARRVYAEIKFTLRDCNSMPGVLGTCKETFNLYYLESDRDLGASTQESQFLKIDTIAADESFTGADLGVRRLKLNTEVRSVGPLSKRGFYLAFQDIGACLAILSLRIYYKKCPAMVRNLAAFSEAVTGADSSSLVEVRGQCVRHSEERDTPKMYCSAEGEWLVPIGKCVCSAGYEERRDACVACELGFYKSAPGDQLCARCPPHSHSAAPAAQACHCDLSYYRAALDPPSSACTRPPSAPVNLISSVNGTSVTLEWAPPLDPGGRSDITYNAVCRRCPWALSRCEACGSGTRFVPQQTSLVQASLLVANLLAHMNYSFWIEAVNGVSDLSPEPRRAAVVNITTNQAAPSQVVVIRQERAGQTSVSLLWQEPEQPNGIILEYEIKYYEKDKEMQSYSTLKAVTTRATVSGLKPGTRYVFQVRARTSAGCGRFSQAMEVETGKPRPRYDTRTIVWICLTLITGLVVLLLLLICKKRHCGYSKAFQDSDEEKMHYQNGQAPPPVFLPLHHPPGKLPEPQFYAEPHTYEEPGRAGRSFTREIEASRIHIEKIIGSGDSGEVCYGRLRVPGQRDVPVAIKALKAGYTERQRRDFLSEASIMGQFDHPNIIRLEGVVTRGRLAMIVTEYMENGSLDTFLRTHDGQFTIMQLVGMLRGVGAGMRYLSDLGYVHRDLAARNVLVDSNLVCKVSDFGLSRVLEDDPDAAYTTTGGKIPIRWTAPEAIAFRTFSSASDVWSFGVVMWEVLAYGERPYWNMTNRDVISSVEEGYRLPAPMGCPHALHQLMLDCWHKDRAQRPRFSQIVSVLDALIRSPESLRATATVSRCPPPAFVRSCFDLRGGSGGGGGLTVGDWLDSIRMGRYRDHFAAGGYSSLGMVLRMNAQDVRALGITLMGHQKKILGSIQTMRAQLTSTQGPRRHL
Particulars: at 1 µM.

Experiment [9] concerns the target T2, Ephrin type-A receptor 8 (Homo sapiens). Particulars: at 10 µM.
In experiment [10] the target is T3, Ephrin type-B receptor 1 (Homo sapiens) (UniProt P54762).
T3 sequence (whole entry): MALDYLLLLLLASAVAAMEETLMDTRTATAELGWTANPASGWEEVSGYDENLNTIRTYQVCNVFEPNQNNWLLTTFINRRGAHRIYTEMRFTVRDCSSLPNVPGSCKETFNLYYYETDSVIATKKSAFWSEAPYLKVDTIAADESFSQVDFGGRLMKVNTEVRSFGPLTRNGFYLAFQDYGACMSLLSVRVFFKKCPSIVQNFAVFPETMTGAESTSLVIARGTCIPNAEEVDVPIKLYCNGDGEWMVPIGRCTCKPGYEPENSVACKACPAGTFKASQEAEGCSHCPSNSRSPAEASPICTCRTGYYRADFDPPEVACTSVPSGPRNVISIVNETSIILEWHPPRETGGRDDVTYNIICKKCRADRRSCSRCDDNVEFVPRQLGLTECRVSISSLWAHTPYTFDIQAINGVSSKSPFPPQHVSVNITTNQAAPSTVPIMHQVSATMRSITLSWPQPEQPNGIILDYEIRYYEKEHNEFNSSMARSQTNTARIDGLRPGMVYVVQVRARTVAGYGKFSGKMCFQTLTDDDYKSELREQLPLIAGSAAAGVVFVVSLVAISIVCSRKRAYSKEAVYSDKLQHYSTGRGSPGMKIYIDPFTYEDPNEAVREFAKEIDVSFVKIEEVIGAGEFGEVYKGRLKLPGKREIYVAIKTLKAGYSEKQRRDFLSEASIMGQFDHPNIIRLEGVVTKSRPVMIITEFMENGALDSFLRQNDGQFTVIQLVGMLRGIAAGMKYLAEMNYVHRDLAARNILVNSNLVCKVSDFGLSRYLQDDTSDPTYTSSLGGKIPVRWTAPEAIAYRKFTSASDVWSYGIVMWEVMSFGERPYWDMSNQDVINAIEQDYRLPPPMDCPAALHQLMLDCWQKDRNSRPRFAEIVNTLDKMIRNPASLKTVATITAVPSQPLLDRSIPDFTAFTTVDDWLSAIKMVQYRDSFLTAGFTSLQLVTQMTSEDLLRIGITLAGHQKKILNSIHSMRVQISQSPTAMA
Particulars: at 1 µM.

The text below walks through data of ChEMBL document CHEMBL2218924, “A broad activity screen in support of a chemogenomic map for kinase signalling research and drug discovery” (Biochem J, 2013).

The residual activity is the signal under treatment as a percentage of the control signal.

Each structure is given as a SMILES string.

Sequence of Ephrin type-A receptor 5 (Homo sapiens) (P54756 whole entry): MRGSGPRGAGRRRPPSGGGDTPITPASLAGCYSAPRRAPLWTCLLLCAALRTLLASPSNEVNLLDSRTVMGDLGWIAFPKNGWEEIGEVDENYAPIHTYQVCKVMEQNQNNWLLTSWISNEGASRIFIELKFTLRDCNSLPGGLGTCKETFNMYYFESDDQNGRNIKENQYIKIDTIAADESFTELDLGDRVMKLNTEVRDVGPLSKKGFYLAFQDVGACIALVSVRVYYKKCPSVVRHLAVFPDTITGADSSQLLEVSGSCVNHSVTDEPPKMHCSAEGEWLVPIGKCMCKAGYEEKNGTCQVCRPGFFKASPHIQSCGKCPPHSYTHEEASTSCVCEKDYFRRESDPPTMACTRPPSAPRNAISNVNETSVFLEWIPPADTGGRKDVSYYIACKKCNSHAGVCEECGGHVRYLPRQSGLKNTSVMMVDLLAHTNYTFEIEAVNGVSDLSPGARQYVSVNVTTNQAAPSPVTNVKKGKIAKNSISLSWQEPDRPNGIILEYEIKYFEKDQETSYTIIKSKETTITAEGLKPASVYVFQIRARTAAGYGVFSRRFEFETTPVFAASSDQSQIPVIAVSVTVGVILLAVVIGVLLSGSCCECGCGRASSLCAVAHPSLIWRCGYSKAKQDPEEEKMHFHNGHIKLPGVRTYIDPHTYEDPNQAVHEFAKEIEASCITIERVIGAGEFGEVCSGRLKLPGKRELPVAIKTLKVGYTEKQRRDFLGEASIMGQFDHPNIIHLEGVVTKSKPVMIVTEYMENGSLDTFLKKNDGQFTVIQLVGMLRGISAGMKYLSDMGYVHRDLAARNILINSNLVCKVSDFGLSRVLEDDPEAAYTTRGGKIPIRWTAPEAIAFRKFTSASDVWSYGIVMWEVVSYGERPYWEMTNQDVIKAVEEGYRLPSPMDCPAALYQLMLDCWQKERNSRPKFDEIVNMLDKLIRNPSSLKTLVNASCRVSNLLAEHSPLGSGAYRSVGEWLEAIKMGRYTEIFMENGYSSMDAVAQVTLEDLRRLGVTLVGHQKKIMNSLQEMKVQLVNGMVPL
Sequence of Ephrin type-A receptor 4 (Homo sapiens) (P54764 whole entry): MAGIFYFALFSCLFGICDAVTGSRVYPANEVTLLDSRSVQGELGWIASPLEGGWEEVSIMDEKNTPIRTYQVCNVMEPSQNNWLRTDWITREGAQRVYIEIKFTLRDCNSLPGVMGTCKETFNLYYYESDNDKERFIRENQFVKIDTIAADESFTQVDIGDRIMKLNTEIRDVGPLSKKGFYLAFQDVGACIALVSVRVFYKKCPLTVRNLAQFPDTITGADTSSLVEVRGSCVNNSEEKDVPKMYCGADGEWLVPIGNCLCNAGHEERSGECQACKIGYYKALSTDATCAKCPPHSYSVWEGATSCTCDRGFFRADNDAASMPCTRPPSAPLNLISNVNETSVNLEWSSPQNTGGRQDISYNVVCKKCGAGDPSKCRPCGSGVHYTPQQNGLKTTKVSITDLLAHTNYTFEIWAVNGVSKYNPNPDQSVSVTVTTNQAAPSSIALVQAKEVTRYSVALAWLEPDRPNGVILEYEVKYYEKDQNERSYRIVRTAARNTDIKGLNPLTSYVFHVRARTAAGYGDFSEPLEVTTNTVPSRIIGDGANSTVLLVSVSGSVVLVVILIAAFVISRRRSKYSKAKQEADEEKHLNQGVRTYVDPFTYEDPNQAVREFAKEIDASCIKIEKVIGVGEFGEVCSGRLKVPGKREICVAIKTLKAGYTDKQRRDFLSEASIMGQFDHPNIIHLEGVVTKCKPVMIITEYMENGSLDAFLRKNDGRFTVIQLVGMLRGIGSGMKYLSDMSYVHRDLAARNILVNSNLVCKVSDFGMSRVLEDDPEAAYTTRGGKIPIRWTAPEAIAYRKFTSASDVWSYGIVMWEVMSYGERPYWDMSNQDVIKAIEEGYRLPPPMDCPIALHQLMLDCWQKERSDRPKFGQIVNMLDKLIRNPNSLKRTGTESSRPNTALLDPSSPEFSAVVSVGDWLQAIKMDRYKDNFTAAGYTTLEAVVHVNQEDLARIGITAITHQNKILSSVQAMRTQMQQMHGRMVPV

With `CC(=O)O/N=C1\C(=C2\C(=O)Nc3cc(Br)ccc32)Nc2ccccc21`, the residual activity was 38% in experiment [1]; 112% in experiment [2]; 84% in experiment [3]; 99% in experiment [4]; 47% in [5]; 100% in experiment [6]. Further, the residual activity in experiment [7] is 79%; in experiment [8], 84%; in experiment [9] it was 77%; in experiment [10] it was 86%.
